The structures appear in SMILES notation. Unmarked numbers belong to inactive results. Records with an inconclusive call do not appear. The source made the active and inactive calls. Unless noted, the call rests on the fitted dose curve; in most records, active means well fitted curve in the direction sought with a large enough effect; inconclusive means small, poorly fitted or top-dose-only effect, or another doubt; inactive means no such curve, though single readings can be large; an effect the other way counts as inactive or inconclusive.

Assay [1] concerns the target Cytochrome P450 2C9 (Homo sapiens) (UniProt P11712). The experiment in a line: qHTS Assay for Inhibitors and Substrates of Cytochrome P450 2C9 (AID 883). Further: nearly all actives have a fitted effect of over 60% in size. Further: potency means the concentration at half of the fitted maximal effect. On activity change, negative = inhibition: on the % scale 0 is the no-effect control and ±100 the full control effect. An outline of the steps:
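Inhibition of CYP2C9 is scored as loss of luminescence, with 57uM sulphaphenazole defining 100% inhibition. Substrate Luciferin-H is used at 100uM, equal to its KM; enzyme at 10nM in 25mM KPO4, 60 min at 37C with NADPH regeneration.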

Assay [2] concerns the target Lysosomal acid glucosylceramidase (Homo sapiens) (UniProt P04062). The assay can be described thus: Glucocerebrosidase-p2 (AID 348; in the data active means potency below about 10 µM; further: potency means the concentration at half of the fitted maximal effect). The note with it: purified GBA, blue fluorogenic substrate, 40 min. In short, it runs like this: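 Compounds titrated from 0.6 nM upwards against 0.2 nM enzyme in pH 5.9 citric acid/KH2PO4, taurocholate, tween-20; blue fluorogenic substrate 80 uM, 40 min room temperature, stopped and read Ex 365/Em 440 for AC50.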

Assay [3] in a line: qHTS Assay for Identification of Small Molecule Agonists for Hypoxia Response Element Signaling Pathway (AID 914; active means well fitted activation curve with a large enough effect in the signal ratio, with a control signal flat, not every such curve was filed as active; the % refers to the signal ratio; further: % of control where 0% means no effect). The note with it: ME-180 (cervical carcinoma) HRE-bla reporter, beta-lactamase ratio, CoCl2, 17 h; activation: stronger effect = higher value. An outline of the steps:
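HRE-bla ME-180 cells, overnight plating in Opti-MEM with 0.5% dialyzed FBS; cpd titration + EC50 CoCl2, 17 h, 37 degrees Celsius; CCF4 2.5 h RT; 460/530 nm ratio; AC50.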
In general terms: Quantitative high-throughput screening tests each substance at several concentrations.

Assay [4] is described as follows: qHTS Assay for Identification of Small Molecule Antagonists for Thrombopoietin (TPO) Signaling Pathway (AID 918). Further: potency means the concentration at half of the fitted maximal effect; nearly all actives have a fitted effect of over 60% in size. The conditions noted are these: TPO-dependent cell signaling reporter, antagonist mode. In short, it runs like this:
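Murine Ba/F3 cells stably expressing human TPO receptor and a Glycoprotein IIb promoter–luciferase reporter were IL-3-starved overnight, treated with compounds plus TPO (26 pM final, its EC50) for 24 hrs at 37 C, then read by luminescence.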

Assay [5] has as its target Cytochrome P450 3A4 (Homo sapiens) (UniProt P08684). The assay can be described thus: qHTS Assay for Inhibitors and Substrates of Cytochrome P450 3A4 (AID 884). Further: nearly all actives have a fitted effect of over 50% in size. Further: potency means the concentration at half of the fitted maximal effect. On activity change, negative = inhibition: on the % scale 0 is the no-effect control and ±100 the full control effect. In short, it runs like this:
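20 nM human CYP3A4 with 25 uM Luciferin-PPXE (at KM) in 200 mM KPO4, preincubated 10 min with compound; NADPH regeneration started a 60 min RT reaction. Luciferin detected by luminescence, normalized to 57 uM ketoconazole as full inhibition.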

The nature of assay [6]: qHTS profiling for inhibitors of Plasmodium falciparum proliferation (AID 504749). Further: nearly all actives have a fitted effect of over 60% in size. Further: potency means the concentration at half of the fitted maximal effect.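 On activity, negative = inhibition: 0% = DMSO vehicle and full inhibition = artemisinin control.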 The conditions noted are these: P. falciparum in erythrocytes, SYBR Green DNA, 72 h, at 28.7 µM (top of the series). In short, it runs like this:
(§1)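 Three-day growth assay of blood-stage parasites in erythrocytes (0.3% parasitemia, 2.5% hematocrit) at 37 C, 5% CO2, quantified by SYBR Green DNA staining after overnight detergent lysis.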

Assay [7] has as its system AS120. The assay is described as above. The note with it: P. falciparum in erythrocytes, SYBR Green DNA, 72 h; series mostly up to 28.7 µM. An outline of the steps: as §1
Assay [8] relates to ATS189. The description is as above. The note with it: P. falciparum in erythrocytes, SYBR Green DNA, 72 h; series mostly up to 28.7 µM. An outline of the steps:
as §1

Assay [9] deals with CP185. Described as above. The note with it: P. falciparum in erythrocytes, SYBR Green DNA, 72 h; series mostly up to 28.7 µM. In short, it runs like this:
as §1

Assay [10] concerns CP191. The assay is described as above. The conditions noted are these: P. falciparum in erythrocytes, SYBR Green DNA, 72 h; series mostly up to 28.7 µM. An outline of the steps: as §1
The subject of assay [11] is CP192. The description is as above. The conditions noted are these: P. falciparum in erythrocytes, SYBR Green DNA, 72 h; series mostly up to 28.7 µM. In short, it runs like this:
as §1

For assay [12], the system named is CP201. The assay is described as above. The conditions noted are these: P. falciparum in erythrocytes, SYBR Green DNA, 72 h; series mostly up to 28.7 µM. An outline of the steps: as §1
Assay [13] deals with CP203. The description is as above. The note with it: P. falciparum in erythrocytes, SYBR Green DNA, 72 h; series mostly up to 28.7 µM. An outline of the steps: as §1
The test system of assay [14] is CP247. The assay is described as above. The conditions noted are these: P. falciparum in erythrocytes, SYBR Green DNA, 72 h; series mostly up to 28.7 µM. An outline of the steps: as §1
In assay [15] the test system is CP305. The assay is described as above. The note with it: P. falciparum in erythrocytes, SYBR Green DNA, 72 h; series mostly up to 28.7 µM. An outline of the steps: as §1
Assay [16] relates to DFO2036. The description is as above. The note with it: P. falciparum in erythrocytes, SYBR Green DNA, 72 h; series mostly up to 28.7 µM. An outline of the steps: as §1
Assay [17] relates to DIV30. The description is as above. The note with it: P. falciparum in erythrocytes, SYBR Green DNA, 72 h; series mostly up to 28.7 µM. In short, it runs like this: as §1
Assay [18] has as its system P94_40. The description is as above. The conditions noted are these: P. falciparum in erythrocytes, SYBR Green DNA, 72 h; series mostly up to 28.7 µM. An outline of the steps:
as §1

Assay [19] deals with PC49. Described as above. The note with it: P. falciparum in erythrocytes, SYBR Green DNA, 72 h; series mostly up to 28.7 µM. An outline of the steps:
as §1

The subject of assay [20] is W2. The assay is described as above. The conditions noted are these: P. falciparum in erythrocytes, SYBR Green DNA, 72 h; series mostly up to 28.7 µM. An outline of the steps:
as §1

Chain of Cytochrome P450 3A4 (Homo sapiens) (P08684 whole entry, looked up): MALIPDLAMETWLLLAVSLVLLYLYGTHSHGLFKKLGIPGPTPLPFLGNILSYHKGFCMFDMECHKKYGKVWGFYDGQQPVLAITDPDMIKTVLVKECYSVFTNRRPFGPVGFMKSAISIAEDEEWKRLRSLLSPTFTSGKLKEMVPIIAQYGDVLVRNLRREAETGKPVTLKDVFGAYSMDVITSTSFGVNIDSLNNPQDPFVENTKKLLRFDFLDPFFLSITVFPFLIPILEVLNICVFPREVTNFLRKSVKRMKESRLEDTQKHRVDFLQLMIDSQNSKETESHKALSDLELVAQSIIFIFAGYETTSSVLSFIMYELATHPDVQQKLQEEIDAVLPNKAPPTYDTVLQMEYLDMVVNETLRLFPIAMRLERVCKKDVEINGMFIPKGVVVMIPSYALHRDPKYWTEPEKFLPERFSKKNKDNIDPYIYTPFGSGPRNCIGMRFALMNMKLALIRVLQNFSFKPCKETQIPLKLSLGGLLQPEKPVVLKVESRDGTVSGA
Chain of Cytochrome P450 2C9 (Homo sapiens) (P11712 whole entry, looked up): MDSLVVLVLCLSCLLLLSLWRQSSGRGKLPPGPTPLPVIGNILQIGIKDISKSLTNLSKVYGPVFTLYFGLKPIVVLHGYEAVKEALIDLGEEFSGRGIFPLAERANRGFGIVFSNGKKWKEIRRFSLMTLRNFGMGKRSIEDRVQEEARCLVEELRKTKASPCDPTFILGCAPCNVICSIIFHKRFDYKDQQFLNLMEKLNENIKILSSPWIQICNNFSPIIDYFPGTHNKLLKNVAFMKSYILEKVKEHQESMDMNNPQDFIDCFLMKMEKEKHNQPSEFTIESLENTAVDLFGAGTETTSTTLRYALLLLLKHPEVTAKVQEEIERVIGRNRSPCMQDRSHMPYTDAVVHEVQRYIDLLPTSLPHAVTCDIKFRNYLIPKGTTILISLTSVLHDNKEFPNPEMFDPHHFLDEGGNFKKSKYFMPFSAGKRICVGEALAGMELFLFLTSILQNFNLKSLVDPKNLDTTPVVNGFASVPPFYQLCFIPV
Chain of Lysosomal acid glucosylceramidase (Homo sapiens) (P04062 whole entry, looked up): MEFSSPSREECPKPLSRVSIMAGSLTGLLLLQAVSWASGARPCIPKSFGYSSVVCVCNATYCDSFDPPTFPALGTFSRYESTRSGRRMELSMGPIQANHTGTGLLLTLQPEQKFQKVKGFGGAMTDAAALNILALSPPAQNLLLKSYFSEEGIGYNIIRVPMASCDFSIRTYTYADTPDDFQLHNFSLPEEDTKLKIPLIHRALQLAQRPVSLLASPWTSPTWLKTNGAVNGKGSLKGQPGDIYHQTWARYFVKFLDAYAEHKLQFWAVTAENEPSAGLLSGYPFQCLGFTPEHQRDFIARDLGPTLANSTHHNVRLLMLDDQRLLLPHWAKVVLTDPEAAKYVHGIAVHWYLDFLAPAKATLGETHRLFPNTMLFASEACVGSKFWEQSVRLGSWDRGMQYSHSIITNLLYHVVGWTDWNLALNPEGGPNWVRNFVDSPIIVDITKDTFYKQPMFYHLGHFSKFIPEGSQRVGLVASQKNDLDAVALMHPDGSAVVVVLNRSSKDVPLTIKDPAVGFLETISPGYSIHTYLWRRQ

As to `O=C(O)CCCC[C@H]1CCSS1`, the Potency result in [1] is “inactive”.

Regarding `CC(CO)(CO)N=Cc1cc(I)cc(I)c1O`, the Potency in [2] was more than 11.4 µM.

As for `Nc1ccc(CCNc2ncnc3c2ncn3[C@@H]2O[C@@H](CO)[C@H](O)[C@@H]2O)cc1`, the activation in assay [3] is 0.683%.

With `Oc1ccc([C@@H]2CNCc3sccc32)cc1O`, in [4], the Potency is 12.6 µM (active).

For the compound `CC(C)N(Cc1ccccc1)S(=O)(=O)c1n[nH]c(C(C)(C)C)n1`, the Potency in assay [1] was 3.98 µM (active).

As for `O=C(O)CCCCCC[C@@H]1C(=O)NC(=O)N1CC[C@@H](O)C1CCCCC1`, in assay [1], the Potency result was “inactive”.

Take `CSC(N)=NCCC[C@@H](N)C(=O)O`: the Potency in assay [4] was 3.16 µM (active).

Regarding `O=C(O)c1cscc1Cc1cccs1`, the Potency entry in assay [1] is “inactive”.

On to `CCNC(=O)[C@@H]1O[C@@H](n2cnc3c(NCc4ccccc4)ncnc32)[C@@H](O)[C@H]1O`, for which the Potency entry in [1] was “inactive”.

For the compound `O=C1O/C(=C\Br)CC[C@@H]1c1cccc2ccccc12`, the Potency is 3.98 µM (active) in assay [5] and 10 µM (active) in [4].

As to `N[C@H](Cc1ccc(O)c(I)c1)C(=O)O`, the Potency result in assay [1] is “inactive”.

Regarding `N#CCCn1c(=O)c(CCc2ccccc2)nc2cnc(Oc3ccccc3)nc21`, the Potency in [1] is 7.94 µM (active); in assay [5], 2.51 µM (active).

Take `CN1CCc2cc(Cl)c(O)cc2[C@H](c2ccccc2)C1`: the Potency result in assay [5] was “inactive”. For the same compound, in assay [3], the activation was -21.3%.

For the compound `Cc1cccc(C)c1OC[C@@H](N)C(C)C`, the activation in [3] was -2.64%.

With `CCN1/C(=C\C(C)=O)Sc2ccc(OC)cc21`, in [1], the Potency result is “inactive”.

In the case of `O=C(O)/C=C\c1cnc[nH]1`, the activation in assay [3] is -4.56%.

`N[C@@H](C(=O)O)[C@@H]1C[C@H]1C(=O)O`: the Potency entry in assay [1] is “inactive”.

`O=C(O)CSC1=NCCN1`: the Potency entry in assay [1] was “inactive”. In addition, the activity change, negative = inhibition in assay [5] is 7.95% [at 11.4 µM].

As for `Cc1sc2ccccc2[n+]1CCC(=O)O`, the activation in assay [3] is -2.73%.

Take `O=c1[nH]c2[nH]c(=S)[nH]c(=S)c2[nH]1`: the Potency in [1] was 1.26 µM (active).

As for `Nc1ncnc2c1ncn2[C@@H]1CCCO1`, the Potency entry in [1] is “inactive”. For the same compound, the activation in assay [3] was -13.1%.

Take `Cc1ccccc1N1CCN(S(=O)(=O)C[C@@]23CC[C@H](C[C@H]2NC(=O)[C@@H](N)CCS(C)(=O)=O)C3(C)C)CC1`: the Potency in [5] was 3.16 µM (active).

Take `O=C(O)CCC/C=C\C[C@H]1[C@@H](/C=C\[C@@H](O)C2Cc3ccccc3C2)[C@H](F)C[C@H]1O`: the Potency entry in assay [1] was “inactive”.

With `CN1C[C@@H](O)[C@@H](O)[C@@H](O)[C@@H]1CO`, in assay [1], the Potency entry is “inactive”. Moreover, the activation in assay [3] was 11.9%.

As to `CN(C)C(=O)/N=N\C(=O)N(C)C`, the Potency in assay [4] was 10 µM (active).

In the case of `C=C1CC[C@H](O)C/C1=C/C=C1\CCC[C@]2(C)[C@H]1CC[C@H]2[C@@H](C)CCCC(C)C`, the activation in assay [3] was -0.192%.

`O=[N+]([O-])c1ccc(CSc2ncnc3c2ncn3[C@@H]2O[C@@H](CO)[C@@H](O)[C@H]2O)cc1`: in assay [5], the Potency result is “inactive”.

Regarding `CCCC[C@]1(C2CCCC2)Cc2cc(OCC(=O)O)c(Cl)c(Cl)c2C1=O`, in [1], the Potency is 2.51 µM (active).

Consider `C[C@]1(c2ccccc2)O[C@@H]2C[C@@H]3[C@@H]4CCC5=CC(=O)C=C[C@@]5(C)[C@]4(F)[C@H](O)C[C@]3(C)[C@@]2(C(=O)CO)O1`, for which, in [5], the Potency is 3.16 µM (active).

Consider `CN(CCc1ccccn1)c1ccc2c(c1)Cc1ccccc1-2`, for which, in assay [5], the Potency is 2.51 µM (active).

In the case of `NC(N)=Nc1nc2ccc([N+](=O)[O-])cc2[nH]1`, the activity change, negative = inhibition in assay [5] was 107% [at 11.4 µM].

As to `C[C@@H]1C[C@H]2[C@H]3C[C@@H](F)C4=CC(=O)C=C[C@]4(C)[C@@]3(Cl)[C@@H](O)C[C@@]2(C)[C@@H]1C(=O)COC(=O)C(C)(C)C`, the activity, negative = inhibition in assay [6] (parasite line A) is 0.272%; in assay [6] (parasite line B), -10.2%. The Potency result in assay [7], in assay [8], in assay [9], in [10], in assay [11] and in assay [12] was “inactive” in each case. The Potency entry in assay [13], in assay [14], in assay [15], in [16], in [17] and in assay [18] was “inactive” throughout. Also, in assay [19], the Potency entry is “inactive”. Also, in assay [20], the Potency is 10.7 µM (active).

Regarding `CC(C)[C@H]1C(=O)C(C(N)=O)=C(O)[C@]2(O)C(=O)C3=C(O)c4c(O)ccc(N(C)C)c4C[C@H]3C[C@@H]12`, the Potency in assay [4] is 2.51 µM (active).

As for `O=C(O)[C@H]1C[C@H](C(=O)O)N1`, the Potency entry in [1] is “inactive”.

Consider `N[C@H](CS(=O)O)C(=O)O`, for which the Potency entry in assay [1] was “inactive”.

Take `CCCCCCCCCCCCC/C=C\[C@H](O)[C@H](N)CO`: in assay [1], the Potency result was “inactive”.

For the origin of these results see PubChem BioAssay (NCATS).
